In PubChem BioAssay one finds composite z-score and z-score data, which are given here for five compounds.

Activity calls are given as the source filed them. Unless noted, how the calls were made is not given here.

The nature of experiment [1]: compounds binding Alexa647 anti-His antibody – biochemical, small-molecule microarray, 635 nm fluorescence, artefact control for SMM control protein annotation, primary screen (AID 1128).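 Further: score merges feature fluorescence with signal-to-noise for each printed compound spot.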 Conditions: higher = more signal.
Experiment [2] relates to Human papillomavirus type 1a E7 protein (residues 1-88). The experiment can be described thus: HPV1a E7 small-molecule binders, primary screen, biochemical, small-molecule microarray, residues 1-88, 635 nm (AID 1129). The conditions noted are these: small-molecule microarray binding, fluorescence 635 nm; higher = more signal.
Experiment [3] concerns the target Focal adhesion kinase 1 (Homo sapiens) (UniProt Q05397). The experiment is described as follows: PTK2 protein binding on printed compound slides – biochemical, small-molecule microarray, 635/667 nm fluorescence, BSA, DTT, primary screen (AID 1130).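 Further: composite of spot emission at 667 nm and signal to noise over triplicate slides.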 Conditions: 635 nm fluorescence, higher = more signal.
Experiment [4] concerns Fibrinogen (Alexa647-labelled). The experiment is described as follows: Alexa647-fibrinogen binding to printed small molecules – biochemical, small-molecule microarray, 635/667 nm fluorescence, artefact control for SMM control-protein annotation, profiling panel (AID 1131).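 Further: z-score merges 667 nm fluorescence with per-spot signal-to-noise over triplicate slides.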 Conditions: fibrinogen-A647 binding fluorescence, higher = more signal.
In experiment [5] the target is Follistatin (Homo sapiens) (UniProt P19883). The experiment is described as follows: FST protein binding to printed compounds – biochemical, small-molecule microarray, 635/667 nm fluorescence, primary screen (AID 1132). Conditions: 635 nm fluorescence, higher = more signal.
Chain of Follistatin (Homo sapiens) (P19883 whole entry, looked up): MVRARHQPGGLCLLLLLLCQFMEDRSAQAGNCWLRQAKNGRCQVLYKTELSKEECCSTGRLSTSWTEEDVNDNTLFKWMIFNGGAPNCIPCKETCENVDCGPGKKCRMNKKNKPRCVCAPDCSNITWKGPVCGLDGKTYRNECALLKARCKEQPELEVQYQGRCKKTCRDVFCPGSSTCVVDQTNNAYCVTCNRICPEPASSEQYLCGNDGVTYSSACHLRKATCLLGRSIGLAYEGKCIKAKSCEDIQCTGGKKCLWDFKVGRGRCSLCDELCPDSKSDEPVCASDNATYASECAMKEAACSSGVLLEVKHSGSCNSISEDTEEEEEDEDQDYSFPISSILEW
Experiment [6] addresses Fibroblast growth factor 2 (Homo sapiens) (UniProt P09038). The experiment is described as follows: basic fibroblast growth factor binding to printed compounds – biochemical, small-molecule microarray, 635/667 nm fluorescence, primary screen (AID 1133). Conditions: FGF2, fluorescence 635/667, higher = more signal.
A short description of experiment [7]: JC-1 mitochondrial potential readout, lung cancer cells – cell-based, A549, JC-1 fluorescence, basal, 24 h, 100 nL, profiling panel (AID 1138).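 Further: A549 lung adenocarcinoma cells under basal conditions with no added stimulus; test concentration not given here.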 The conditions noted are these: higher = more signal.
The subject of the next experiment is Lefty1. The experiment is described as follows: Lefty1 protein binding to printed compounds – biochemical, small-molecule microarray, 635/667 nm fluorescence, primary screen (AID 1139). The conditions noted are these: fluorescence 635/667, higher = more signal.
Experiment [8] deals with wheat germ agglutinin (Triticum aestivum), Alexa647-labelled. The experiment is described as follows: Alexa647-WGA lectin binding to printed small molecules – biochemical, small-molecule microarray, 635/667 nm fluorescence, artefact control for SMM control-protein annotation, profiling panel (AID 1140).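 Further: score merges 667 nm feature emission with signal to noise over triplicate slides.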 Conditions: WGA-A647 binding, 635 nm fluorescence, higher = more signal.

Experiment [9] addresses Luciferin 4-monooxygenase (Photinus pyralis) (UniProt P08659). The experiment can be described thus: inhibition of purified Photinus pyralis luciferase – biochemical, luminescence, purified enzyme, 2006 set, primary screen (AID 1141).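 Further: cell-free assay with purified firefly luciferase at 100 ng per well in PBS; test concentration not given here.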 Conditions: purified firefly luciferase, SteadyGlo luminescence, 30 min; higher = more signal, called active from +8 up or from −8 down.
Experiment [10] has as its system Wnt5a (protein binding on small-molecule microarray). The experiment can be described thus: small molecules binding Wnt5a protein – biophysical, small-molecule microarray, 635/667 nm fluorescence, primary screen (AID 1142).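 Further: fluorescence read at 667 nm with signal to noise per printed feature.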 The conditions noted are these: 635 nm fluorescence, higher = more signal.
Experiment [11] can be described thus: ATP-based viability of Huh7 replicon cells – cell-based, CellTiter-Glo luminescence, basal, 48 h, cytotoxicity control for HCV replication inhibitor project, primary screen (AID 1143).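 Further: Huh7 hepatoma cells carrying a hepatitis C replication reporter with no stimulus; test concentration not given here.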 The conditions noted are these: higher = more signal, called active from +8 up or from −8 down. In general terms: Replicon systems follow genome replication, usually without infectious particles.

A short description of experiment [12]: Pseudomonas biofilm growth suppression – PAO1 strain, BacTiter-Glo luminescence, LB-PBS, primary screen (AID 1144). The conditions noted are these: P. aeruginosa PAO1 biofilm, 12 h, higher = more signal.
Experiment [13] in a line: basal CRE-LacZ reporter activity in PC12 – cell-based, unstimulated, primary screen (AID 1145). The conditions noted are these: no forskolin, luminescence, 4.5 h, higher = more signal, called active from +8 up or from −8 down.
Experiment [14] in a line: forskolin-driven CRE-LacZ activity in PC12 – cell-based, CRE-LacZ reporter, forskolin-stimulated, primary screen (AID 1146).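 Further: PC12 cells with 6xCRE LacZ reporter stimulated by forskolin 10 µM; beta-galactosidase reporter signal reflecting CREB driven transcription.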 The conditions noted are these: luminescence, 4.5 h, higher = more signal, called active from +8 up or from −8 down.
For experiment [15], the target named is Streptavidin (Streptomyces avidinii) (UniProt P22629). The experiment is described as follows: compounds binding control protein streptavidin – biophysical, small-molecule microarray, 635/667 nm fluorescence, artefact control for SMM compound annotation, primary screen (AID 1147).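 Further: signal reflects streptavidin binding to arrayed compounds as a control protein.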 Conditions: higher = more signal.
Chain of Streptavidin (Streptomyces avidinii) (P22629 whole entry, looked up): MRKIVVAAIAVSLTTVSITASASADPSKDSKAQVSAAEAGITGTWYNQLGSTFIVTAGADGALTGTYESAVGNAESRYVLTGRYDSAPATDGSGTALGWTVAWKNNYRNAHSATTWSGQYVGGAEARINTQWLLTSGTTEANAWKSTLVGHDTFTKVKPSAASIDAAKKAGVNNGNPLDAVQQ
The nature of experiment [16]: probe aInhba binding on compound microarray – biochemical, small-molecule microarray, 635/667 nm fluorescence, primary screen (AID 1148).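 Further: score merges 667nm spot fluorescence with signal-to-noise for antibody binding to printed compounds.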 The conditions noted are these: higher = more signal.
Experiment [17] deals with Torsin-1A (Homo sapiens) (UniProt O14656). The experiment can be described thus: TOR1A wild-type binding on microarray – cell lysate, small-molecule microarray, lysate, 635/667 nm, primary screen (AID 1149). Conditions: COS7 hTOR1A-WT lysate, 635 nm fluorescence, higher = more signal.
Chain of Torsin-1A (Homo sapiens) (O14656 whole entry, looked up): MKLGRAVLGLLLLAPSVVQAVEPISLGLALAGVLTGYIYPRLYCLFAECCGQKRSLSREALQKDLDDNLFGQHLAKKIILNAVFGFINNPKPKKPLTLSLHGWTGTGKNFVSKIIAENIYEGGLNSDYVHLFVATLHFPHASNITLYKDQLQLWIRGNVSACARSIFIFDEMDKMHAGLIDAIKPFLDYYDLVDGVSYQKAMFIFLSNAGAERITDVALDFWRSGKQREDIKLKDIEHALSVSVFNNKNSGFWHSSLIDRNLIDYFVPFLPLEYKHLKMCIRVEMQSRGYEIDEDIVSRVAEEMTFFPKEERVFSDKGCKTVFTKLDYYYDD
The target is the same in experiment [18]. The experiment can be described thus: torsin A mutant lysate binding on microarrays – cell lysate, small-molecule microarray, COS7 lysate, 635/667 nm fluorescence, primary screen (AID 1150).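 Further: score pools 667 nm emission and signal to noise measuring lysate protein binding.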 The conditions noted are these: COS7 hTOR1A mutant lysate, 635 nm fluorescence, higher = more signal.
In experiment [19] the test system is Sonic hedgehog protein (Shh). The experiment can be described thus: Sonic hedgehog microarray binding compounds – biochemical, small-molecule microarray, 635/667 nm fluorescence, primary screen (AID 1151).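 Further: Shh protein binding to compounds spotted on small-molecule microarray slides; score combines spot fluorescence intensity with signal-to-noise across triplicate slides.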 Conditions: 635 nm fluorescence, higher = more signal.

Chain of Focal adhesion kinase 1 (Homo sapiens) (Q05397 whole entry, looked up): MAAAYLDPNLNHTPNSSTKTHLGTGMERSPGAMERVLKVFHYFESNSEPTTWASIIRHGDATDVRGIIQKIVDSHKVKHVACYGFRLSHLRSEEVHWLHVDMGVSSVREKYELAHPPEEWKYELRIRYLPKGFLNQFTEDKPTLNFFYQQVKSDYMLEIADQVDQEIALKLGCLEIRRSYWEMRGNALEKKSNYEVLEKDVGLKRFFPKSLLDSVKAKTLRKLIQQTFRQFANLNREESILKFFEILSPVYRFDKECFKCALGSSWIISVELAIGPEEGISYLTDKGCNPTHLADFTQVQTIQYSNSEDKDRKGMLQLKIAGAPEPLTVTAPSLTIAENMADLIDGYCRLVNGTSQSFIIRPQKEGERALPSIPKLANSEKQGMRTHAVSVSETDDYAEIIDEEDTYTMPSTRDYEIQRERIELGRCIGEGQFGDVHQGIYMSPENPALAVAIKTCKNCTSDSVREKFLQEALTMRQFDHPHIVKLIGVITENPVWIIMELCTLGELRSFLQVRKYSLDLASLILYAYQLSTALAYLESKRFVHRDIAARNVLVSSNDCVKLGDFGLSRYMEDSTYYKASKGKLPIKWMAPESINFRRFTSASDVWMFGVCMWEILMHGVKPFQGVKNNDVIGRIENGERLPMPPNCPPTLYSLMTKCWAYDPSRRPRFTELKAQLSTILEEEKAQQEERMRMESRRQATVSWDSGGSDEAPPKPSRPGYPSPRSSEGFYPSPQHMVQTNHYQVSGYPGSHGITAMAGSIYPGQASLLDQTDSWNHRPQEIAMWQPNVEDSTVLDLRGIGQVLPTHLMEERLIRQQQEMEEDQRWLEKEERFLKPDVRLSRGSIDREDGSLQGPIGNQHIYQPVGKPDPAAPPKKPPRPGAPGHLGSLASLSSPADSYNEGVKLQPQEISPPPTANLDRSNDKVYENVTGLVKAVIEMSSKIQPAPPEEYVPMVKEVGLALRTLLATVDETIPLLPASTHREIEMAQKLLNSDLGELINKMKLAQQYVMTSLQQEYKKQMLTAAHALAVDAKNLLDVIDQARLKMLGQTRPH
Chain of Luciferin 4-monooxygenase (Photinus pyralis) (P08659 whole entry, looked up): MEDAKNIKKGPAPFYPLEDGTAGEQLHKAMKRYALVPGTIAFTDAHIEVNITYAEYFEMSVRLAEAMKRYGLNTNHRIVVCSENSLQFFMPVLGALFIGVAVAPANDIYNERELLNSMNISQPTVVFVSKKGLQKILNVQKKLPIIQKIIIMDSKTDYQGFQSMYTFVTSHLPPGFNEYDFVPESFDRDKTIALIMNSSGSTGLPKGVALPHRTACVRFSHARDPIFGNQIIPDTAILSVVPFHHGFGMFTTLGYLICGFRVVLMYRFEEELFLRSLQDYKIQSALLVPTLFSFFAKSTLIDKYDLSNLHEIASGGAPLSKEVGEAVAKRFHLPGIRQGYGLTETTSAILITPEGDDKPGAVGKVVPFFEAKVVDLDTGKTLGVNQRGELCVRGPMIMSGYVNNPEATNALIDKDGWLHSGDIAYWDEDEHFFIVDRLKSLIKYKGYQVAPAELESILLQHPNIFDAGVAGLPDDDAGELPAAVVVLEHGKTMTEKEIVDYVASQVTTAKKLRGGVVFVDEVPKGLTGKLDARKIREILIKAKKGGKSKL
Chain of Fibroblast growth factor 2 (Homo sapiens) (P09038 whole entry, looked up): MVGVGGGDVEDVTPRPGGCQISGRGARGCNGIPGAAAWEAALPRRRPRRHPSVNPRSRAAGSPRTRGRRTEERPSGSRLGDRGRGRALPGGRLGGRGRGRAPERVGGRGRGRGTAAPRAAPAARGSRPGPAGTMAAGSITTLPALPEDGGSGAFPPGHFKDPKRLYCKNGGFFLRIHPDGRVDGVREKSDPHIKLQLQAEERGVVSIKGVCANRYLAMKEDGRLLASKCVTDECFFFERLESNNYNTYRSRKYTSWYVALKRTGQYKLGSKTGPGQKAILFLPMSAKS

For the compound `CO[C@@H]1COC(=O)CCC[C@@H](C)[C@H](OC)COC(=O)CCC[C@H]1C`, the composite z-score is 0.463 in experiment [1]; 0.077 in [2]; -0.217 in [3]; -0.0557 in experiment [4]; 0.513 in [5]; 0.685 in experiment [6]. Moreover, the composite z-score in the experiment on Lefty1 was 0.958; in [8] it was -0.261; in experiment [10] it was -0.0665; in experiment [15] it was 0.0601; in [16], -0.0405; in the experiment with Torsin-1A (Homo sapiens) [17] it was 0.978. Also, the composite z-score came out at 0.662 with Torsin-1A (Homo sapiens) [18] and 0.533 in experiment [19]. Besides, the z-score was -0.598 in [7]; 1.17 (inactive) in [9]; -0.459 (inactive) in experiment [11]; -0.276 (inactive) in experiment [12]; -0.152 (inactive) in experiment [13]; 0.273 (inactive) in [14].
For the compound `CC(C)c1ccc(NN2C(C(O)c3ccc4c(c3)OCO4)C=CC3C(=O)N(c4ccccc4)C(=O)C32)cc1` (stereo not given), the composite z-score was 1.57 in experiment [1]; 1.19 in experiment [2]; 0.477 in experiment [3]; 1.04 in experiment [4]; 1.02 in experiment [5]; -0.146 in experiment [6]. Moreover, the composite z-score in the experiment with Lefty1 is 0.545; in [8], 0.881; in experiment [10], 0.268; in experiment [15] it was 2.14; in experiment [16], 0.125; in the experiment with Torsin-1A (Homo sapiens) [17], -0.0945. Also, the composite z-score in the experiment with Torsin-1A (Homo sapiens) [18] amounted to 1.04; in experiment [19], 0.397. For the same compound, the z-score in experiment [7] was -0.726; in [9], -1.72 (inactive); in [11], -0.0997 (inactive); in experiment [12] it was -0.505 (inactive); in experiment [13], 0.629 (inactive); in experiment [14] it was -0.0824 (inactive).
Take `CCOC(=O)NN=C1C[C@@H](O)[C@@H](O)[C@@H]2[C@@H]3C(=O)N(C4CCCCC4)C(=O)[C@@H]3CC[C@H]12`: the composite z-score in experiment [1] came out at 0.0946; in [2], 0.832; in experiment [3], 0.25; in experiment [4], 0.657; in [5], 0.061; in experiment [6], 0.0615. The composite z-score with Lefty1 is 0.78; in experiment [8] it was 0.395; in experiment [10] it was -0.064; in [15], -0.0615; in experiment [16], -0.111; with Torsin-1A (Homo sapiens) [17] it was 0.218. The composite z-score in the experiment with Torsin-1A (Homo sapiens) [18] stood at 0.568; in experiment [19], 0.369. The z-score is -1.13 in [7]; 0.63 (inactive) in experiment [9]; -0.779 (inactive) in experiment [11]; 0.786 (inactive) in [12]; 0.341 (inactive) in experiment [13]; 0.174 (inactive) in experiment [14].
With `CO[C@H]1COC(=O)CC=C[C@H](C)[C@@H](NS(=O)(=O)c2ccc(C)cc2)COC(=O)CC=C[C@@H]1C`, the composite z-score in [1] came to 2.79; in [2] it was 0.0835; in experiment [3], 0.0018; in experiment [4], 0.0607; in [5], 0.932; in [6], 0.585. For the same compound, the composite z-score in the experiment on Lefty1 is 0.819; in [8] it was -0.0118; in experiment [10], 0.0341; in experiment [15], -0.0767; in experiment [16], -0.127; in the experiment with Torsin-1A (Homo sapiens) [17], 0.693. The composite z-score came to 0.722 with Torsin-1A (Homo sapiens) [18] and 0.936 in [19]. Further, the z-score was -0.662 in experiment [7]; -0.277 (inactive) in experiment [9]; -1.82 (inactive) in experiment [11]; -0.63 (inactive) in [12]; -0.971 (inactive) in experiment [13]; -0.562 (inactive) in experiment [14].
For `C=COC[C@H]1CN2[C@@H](CC[C@@H](C)[C@@H]2c2ccc(Br)cc2)C(=O)O1`, the composite z-score in experiment [1] worked out at 1.25; in experiment [2], 0.394; in experiment [3], 0.0351; in experiment [4], 0.673; in [5] it was 0.504; in experiment [6], 0.706. For the same compound, the composite z-score in the experiment on Lefty1 is 0.51; in experiment [8], 0.276; in experiment [10], 0.52; in experiment [15], -0.0488; in experiment [16], 0.027; with Torsin-1A (Homo sapiens) [17], 0.594. Besides, the composite z-score turned out to be 0.0658 in the experiment with Torsin-1A (Homo sapiens) [18] and 1.2 in experiment [19]. Besides, the z-score in experiment [7] is 0.587; in [9] it was -2.84 (inactive); in experiment [11], -0.443 (inactive); in [12], -1.13 (inactive); in [13], 1.59 (inactive); in [14], -0.212 (inactive).
